Test results published in PubChem BioAssay AID1159580 (chemical genetic matrix, 2015).
Screen size: about 5,500 compounds; about 2,000 (36%) were called active. Not shown: some 18% with an inconclusive outcome. No stated cut-off is given here; in the data, active means normalized growth mostly below about 0.91 (no sharp cut-off); inconclusive means no clear call, values can overlap the other calls; inactive means mostly above about 0.92. This is one part of the list.

Test: chemical genetic growth profiling, strain panel (AID 1159580);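 further: tested at 20 µM; growth read once vehicle control cultures reached saturation at 30 °C; 1 = growth at the plate median or of vehicle wells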
Conditions: S. cerevisiae deletion strains, growth OD
[1] = locus YAL040C, strain CLN3, stronger effect = lower value
[2] = locus YCL061C, strain MRC1 (second series), stronger effect = lower value
[3] = locus YDR363W, strain ESC2, stronger effect = lower value
[4] = locus YER002W, strain NOP16, stronger effect = lower value
[5] = locus YMR307W, strain GAS1, stronger effect = lower value
[6] = locus YNL175C, strain NOP13, stronger effect = lower value
[7] = locus YNL197C, strain WHI3, stronger effect = lower value
[8] = locus YNL224C, strain SQS1, stronger effect = lower value
[9] = locus YOR083W, strain WHI5 (second series), stronger effect = lower value

Measured: normalized growth

C[C@@](Cc1ccc(O)c(O)c1)(NN)C(=O)O
inactive: [1] 1.01 | [2] 1 | [3] 1.02 | [4] 1.06 | [5] 0.997 | [6] 1.04 | [7] 0.993 | [8] 1.02 | [9] 0.978

COC(=O)C(C)(N)Cc1ccc(O)cc1 (stereo not drawn)
inactive: locus YAL013W, strain DEP1, stronger effect = lower value 0.991 | [1] 0.987 | [2] 1.01 | [3] 0.966 | [4] 1.01 | locus YGR078C, strain PAC10, stronger effect = lower value 0.976 | [5] 0.974 | locus YNL153C, strain GIM3, stronger effect = lower value 1.03 | [6] 0.996 | [7] 0.99 | [8] 0.997 | [9] 1.01 | locus YPL055C, strain LGE1, stronger effect = lower value 0.988 | locus YPL241C, strain CIN2, stronger effect = lower value 1.01
